Test results taken from the supplement of paper PMC6555819.

Tests used:
Test in all cases: PBM binding z-score (relative to random genomic background probes); higher = stronger binding; sequences stand for … in GC…GCGATTGACAGCGTAGAATGAAGG
[1] = tested on: FXR:RXRa (NR concentration 270 nM, RXRa partner concentration 90 nM)
Method in brief: (§1)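 Random background probes are the reference for binding z-scores. These scores derive from regression-normalized fluorescence on custom Agilent 4×180K protein-binding microarrays incubated 1 h with ligand-free nuclear receptor dimers. Binding was detected with antibodies against each partner (one per run).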

[2] = tested on: LXRa:RXRa (NR concentration 270 nM, RXRa partner concentration 90 nM)
Method in brief: as §1

[3] = tested on: LXRa homodimer (NR concentration 270 nM)
Method in brief: as §1

[4] = tested on: LXRb:RXRa (NR concentration 270 nM, RXRa partner concentration 90 nM)
Method in brief: as §1

[5] = tested on: LXRb homodimer (NR concentration 270 nM)
Method in brief: as §1

[6] = tested on: PPARa:RXRa (NR concentration 270 nM, RXRa partner concentration 90 nM)
Method in brief: as §1

[7] = tested on: PPARg:RXRa (NR concentration 180 nM, RXRa partner concentration 90 nM)
Method in brief: as §1

[8] = tested on: PPARg:RXRa 270nM:90nM, anti-RXR (NR concentration 270 nM, RXRa partner concentration 90 nM)
Method in brief: as §1

[9] = tested on: PPARg:RXRa 30nM:10nM, anti-RXR (NR concentration 30 nM, RXRa partner concentration 10 nM)
Method in brief: as §1

[10] = tested on: PPARg:RXRa 90nM:30nM, anti-RXR (NR concentration 90 nM, RXRa partner concentration 30 nM)
Method in brief: as §1

Sequence | PBM binding z-score [1] | PBM binding z-score [2] | PBM binding z-score [3] | PBM binding z-score [4] | PBM binding z-score [5] | PBM binding z-score [6] | PBM binding z-score [7] | PBM binding z-score [8] | PBM binding z-score [9] | PBM binding z-score [10]
ATATGTAGGTTAGCTCGGGTCATTCAGACTAGGC | 2.55 | 4.5 | 1.52 | 2.65 | 0.733 | 4.08 | 4.25 | 3.8 | 1.34 | 3.09
CATACAGGGTCAGCTAGGCCAGACTAGGGACGGC | 4.02 | 2.77 | -0.135 | 1.97 | 0.282 | 4.06 | 3.31 | 2.8 | 0.502 | 1.8
ATCGAAAGGTCGAGGTGAGTGTAGAGAAAGGGAA | 4.53 | 3.52 | 0.118 | 2.74 | 0.572 | 4.69 | 3.13 | 3.76 | 1.42 | 2.6
GCTTGTAGATCAAGGTTTAGAAAGACTAAGCTAA | -0.378 | -0.689 | -0.302 | -0.532 | -0.671 | 0.113 | 1.13 | 2.05 | 0.713 | 2.05
ATTGAAAGGTCGAGGTGAGTATAGAGAAAGGGAA | 4.46 | 3.8 | 0.427 | 2.93 | 1.15 | 4.7 | 4.5 | 3.84 | 1.72 | 3.01
TTTGCTAGGTCAACGATGGTCAGCTAATCTGCTA | 3.71 | 4.07 | 1.84 | 2.07 | -0.0738 | 3.59 | 3.4 | 3.77 | 1.38 | 2.86
CCTATAAGTTGACCATAAGGGCAACCGAAGCTCG | 1.36 | 0.588 | 0.467 | 0.379 | 0.387 | 0.93 | 0.632 | 0.292 | 0.0132 | -0.0263
TTACCAAGGAGAAAGGTCGTTGATGCACGCCTTG | 1.02 | 1.35 | 0.0075 | 1.32 | -0.338 | 2.37 | 2.36 | 4.03 | 2.56 | 3.74
AAAGACAGGTGATGAAGGTAACTCAGGCTATCAT | -0.191 | -0.0472 | 0.0332 | 0.0714 | -0.0721 | 0.593 | 0.785 | 0.567 | 0.567 | 0.473
CCGACTGGGGCAGAAAAGTTACCATACCATCCGG | -0.281 | -0.694 | -0.371 | -0.55 | -1.1 | -0.413 | 0.56 | -0.294 | -0.571 | -0.517
TTACCAAGGTGAAGGTCGCTGATCCCTCTGTAGA | 1.1 | 0.984 | -0.243 | 0.689 | -1.18 | 2.43 | 2.63 | 4.12 | 1.98 | 3.68
TTACCATGGTGAGCTGAGGTCGTTGATCCAACTC | 0.322 | 0.0093 | -0.568 | 0.111 | -1.05 | 0.702 | -0.38 | -0.0543 | -0.214 | -0.294
CAGCCGAGGTCAGGGCCAGTATAGGAGGAACGTT | 6.57 | 3.98 | -0.152 | 3.28 | -0.519 | 5.6 | 5.04 | 4.49 | 1.2 | 3.28
GCGTATAGGTAATACAAGGTGAAAGTCCGATTGT | 1.84 | 2.57 | 0.196 | 0.896 | -0.616 | 1.37 | 0.763 | 0.855 | 0.307 | 0.925
AGAATGAGGTTACCAAAGATCAGGGACACGCTTG | 2.25 | 6.38 | -0.0151 | 3.01 | -0.234 | 3.38 | 2.84 | 2.9 | 0.908 | 2.29
AAAATGAGGTTATACGTAGATCAGGGAAGAAAGT | 2.34 | 2.36 | 0.225 | 1.87 | 0.19 | 3.52 | 2.69 | 2.4 | 1.33 | 1.9
TAGCCTAGGACAGATCGGGCCAGTATACGCTATA | -1.33 | -1.15 | -0.706 | -1.34 | -0.794 | -1.96 | 0.367 | -0.842 | -0.355 | -0.623
GCTAGCAGGCCATTTGGGTCACTCAATGACGGGC | 0.232 | -0.126 | -0.618 | -0.0783 | -0.885 | 1.34 | 0.697 | 0.632 | -0.477 | -0.0514
GTACCAAGGTGAATAGGTGGTTGATGAGTAGGCG | 0.118 | 0.242 | -0.513 | -0.25 | -0.203 | 0.864 | 0.851 | 0.683 | 0.0319 | 0.389
TTACCAAGGTGAAAGGTCGATGATGCACGCCTTG | 3.03 | 2.42 | -0.187 | 2.14 | -0.613 | 4.95 | 8.4 | 7.54 | 6.44 | 7.87
CCTATCAGGCCAGGGTCACTCAAGCATTTCGCTT | 2.19 | 1.74 | -0.264 | 2.23 | -0.67 | 3.33 | 0.918 | 1.93 | -0.162 | 0.886
CCGACTGGGGCAGAAAGGTTACGATACCATCCGG | 0.702 | 0.832 | -0.247 | 1.01 | -0.887 | 2.34 | 2.25 | 3.05 | 0.964 | 2.25
ATACCAAGGTGATCATGAGGTCGTTGATACTAAC | 1.75 | 1.61 | 0.874 | 1.38 | -0.0501 | 1.89 | 0.785 | 0.728 | 0.266 | 0.604
